High-throughput results as filed in PubChem BioAssay.
The list is not random: actives were taken first. Their share in the collection is about 2.3%.
FBPA coupling cs: counter-screen for Giardia aldolase inhibitors: coupling enzyme system. coupling enzyme system counterscreen, AmpLite Red fluorescence. activity change, negative = inhibition, % at 58.2 µM, hits read low. 290,000 tested, 0.67% active; in the data active = activity change below about -30%
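Counterscreen of the coupled detection system alone, without aldolase: glyceraldehyde-3-phosphate coupling enzymes plus AmpLite Red readout. Compounds at 57.5 uM final, 10 min RT preincubation, 20 min RT reaction, fluorescence 525/598 nm.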
Tau FP inhib: tau fibrillization inhibition (FP). P10636. K18 P301L tau heparin fibrillization, Alexa594 FP, 6 h. Potency, µM (doses to about 57.7 µM), for inactives: at the highest dose activity, negative = inhibition, hits mostly inhibitors. 280,000 tested, 0.39% active. AID 1468; note: potency is the fitted concentration of half-maximal effect; nearly all actives have a fitted effect of over 55% in size
Target sequence (P10636 561-689 P618L limits assumed): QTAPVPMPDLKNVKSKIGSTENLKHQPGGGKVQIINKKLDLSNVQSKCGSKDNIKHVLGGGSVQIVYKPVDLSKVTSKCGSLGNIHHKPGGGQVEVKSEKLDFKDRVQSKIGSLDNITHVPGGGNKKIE
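Heparin (20 uM) drove fibril formation of recombinant tau K18 P301L, 15 uM unlabeled with 0.24 uM Alexa 594 label, for 6 hr at 37 C in 100 mM sodium acetate pH 7. Fluorescence polarization (555/632 nm) read 1 hr after 30 uM ThT.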
USP1-UAF1 inh: blocks the human USP1/UAF1 deubiquitinase complex; 390,000 tested, 0.23% active; Potency, µM (top dose mostly 57.1 µM), for the others: top-dose activity change, negative = inhibition, hits mostly inhibitors; AID 743255; recombinant USP1/UAF1, Ub-Rhodamine cleavage fluorescence; note: potency is the fitted concentration of half-maximal effect; nearly all actives have a fitted effect of over 60% in size
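High-throughput fluorogenic screen: 1nM USP1/UAF1 complex, Ub-Rho substrate 150nM final, 50mM HEPES pH 7.8 with 0.5mM EDTA, 0.1 mg/ml BSA, 1mM TCEP and 0.01% Tween-20.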
Tau ThT inhib: blocks human tau fibril formation measured by thioflavin T | Potency, µM (series often up to 57.4 µM), for the others: top-dose activity, negative = inhibition, most hits filed as inhibitors | AID 1460 | 270,000 tested, 2.1% active | recombinant tau K18 P301L, heparin-induced fibrillization, ThT fluorescence; note: potency is the fitted concentration of half-maximal effect; nearly all actives have a fitted effect of over 55% in size
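In this qHTS, human K18 P301L tau is incubated with compound and heparin for 6 hr at 37 C, and Thioflavin T fluorescence then reports fibril load.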
Tau fluor counter: counter-screen for tau fibril formation inhibitors | tau K18 P301L (four-repeat tau fragment) Alexa594 fluorescence, heparin fibrillization | 280,000 tested, 0.93% active | Potency, µM (highest dose often 57.7 µM), for inactives: at the top dose activity change, negative = decrease | AID 1463; note: potency is the fitted concentration of half-maximal effect; nearly all actives have a fitted effect of over 55% in size
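Human K18 P301L tau (15 uM unlabeled plus 0.24 uM Alexa 594-labeled, final) in 100 mM sodium acetate pH 7 was mixed with compound and 20 uM heparin and incubated 6 hr at 37 C.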
* hit, by the source's call; ? = inconclusive; . = no result shown; [ ] = remark or other dose. Unless noted, calls come from the whole dose curve; as a rule, active = well fitted curve in the direction sought with a large enough effect; inconclusive = small, poorly fitted or top-dose-only effect, or another doubt; inactive = no such curve, though single readings can be large; an effect the other way counts as inactive or inconclusive. % is set by controls: 0 for no effect and ±100 for the full control effect.

SMILES | FBPA coupling cs | Tau FP inhib | USP1-UAF1 inh | Tau ThT inhib | Tau fluor counter
CCc1c(C)c(C#N)c2nc3ccccc3n2c1Nc1cccc(C(F)(F)F)c1 | . | -14.2% | 8.2% | 3.9% | -6.9%
COc1ccc(C(=O)c2nccc3cc(OC)c(OC)cc23)cc1OC | . | . | 14.1µM* | . | .
O=C(Nc1ccc([N+](=O)[O-])cc1)Nc1ccc2c(c1)OCCO2 | 0.0 | ? | -5.8% | ? | 8.91µM*[quencher]
CCc1cc2c3c(c1)C1(C(=O)N3C(C)(C)C=C2C)C(C#N)=C(N)Oc2[nH]c(=O)[nH]c(=O)c21 (stereo not drawn) | 0.0 | ? | -1.7% | 14.1µM* | ?
Oc1ccc(/C=N/Nc2nc(-c3ccc(Cl)cc3)cc(C(F)(F)F)n2)cc1 | -3.7 | ? | -6.8% | 17.8µM* | 25.1µM*[quencher]
Cc1nn(CC(=O)NCc2cccc(F)c2)c(=O)c2c(C)n(-c3ccc(Cl)cc3)nc12 | . | -2.4% | -20.1% | 8.3% | -12.4%
COc1ccc2occ(C(=O)c3ccccc3)c2c1 | -2.0 | -1.8% | 0.8% | -4.0% | -1.6%
COc1cc(/C=N\Nc2cc(=O)n(C)c(=O)n2C)ccc1O | -4.5 | -2.0% | -19.5% | ? | -2.5%
CCOC(=O)c1sc(NC(=O)Nc2cccc(Cl)c2)cc1C | -1.7 | ? | -14.8% | -22.9% | 3.55µM*[quencher]
N#Cc1c(SCc2ccc(Cl)cc2)sc(C(=O)c2ccccc2)c1N | -0.1 | -10.0% | -10.5% | -11.2% | -26.5%
COCCCNC(=O)c1c(N)n(-c2ccc3c(c2)OCO3)c2nc3ccccc3nc12 | -47.1* | 8.9% | -25.5% | -13.4% | -19.4%
CN1/C(=C\C(=S)NC(=O)c2cccc(Br)c2)C(C)(C)c2ccccc21 | 0.6 | 11.1% | -12.2% | 7.08µM* | 8.5%
O=C(c1ccco1)N1CCC2(CCCN(C(c3ccccc3)c3ccccc3)C2)CC1 | -1.6 | . | . | . | .
COc1ccc(CCC(=O)OCC(=O)Nc2ccccc2)cc1 | -1.9 | . | ? | . | .
COc1ccc(C2CC(=O)N(Cc3cccc(C)c3)c3c2c(C)nn3-c2nc(C)cc(C)n2)c(OC)c1 (stereo not drawn) | . | -3.7% | -1.5% | -0.2% | 4.3%
O=C(COc1ncnc2ccc(Br)cc12)Nc1ccc(N2CCOCC2)cc1 | -1.3 | 13.3% | -10.6% | -18.6% | -24.3%
CCOc1ccc(NC(=O)CN(C)C(=O)C2CC(=O)N(Cc3ccco3)C2)cc1OCC (stereo not drawn) | . | . | -2.7% | . | .
CCN1/C(=C\C=C2\C(=O)N(C)C(=S)N2C)Sc2ccccc21 | -0.7 | -14.2% | -8.3% | 2µM* | 0.7%
COCCNC(=O)C(c1ccncc1)N(C(=O)c1sc(C)nc1C)c1cccc(C)c1 (stereo not drawn) | 4.5 | 0.0% | -6.7% | -3.6% | -0.7%
COc1cc(C(=O)NCCSc2c(C)[nH]c3ccccc23)cc(OC)c1OC | . | -3.3% | -9.2% | ? | 25.1µM*[quencher]
CN1CCc2cccc3c2[C@@H]1Cc1ccc(O)c(O)c1-3 | -7.3 | 28.2µM* | -9.8% | 28.2µM* | 28.2µM*[quencher]
CC(=O)OC1CC(OC(C)=O)[C@]2(C)C(CC(=O)[C@]3(C)C2CC[C@@]2(C)C(C(=O)O)OC(=O)C4OC423)C1(C)C (stereo partly drawn) | 0.0 | -4.8% | . | -0.4% | -5.6%
O=C(c1ccccc1)c1ccc(N2CCOCC2)cc1 | . | . | -15.6% | . | .
CN1C2CCC1/C(=C/c1cccn1C)C(=O)/C2=C\c1cccn1C | 0.3 | -10.8% | 28.2µM* | -9.7% | -20.6%
O=C(O)c1ccc2cc(-c3ccc(O)c(C45CC6CC(CC(C6)C4)C5)c3)ccc2c1 | 0.9 | ? | . | 28.2µM* | ?
SMILES | FBPA coupling cs | Tau FP inhib | USP1-UAF1 inh | Tau ThT inhib | Tau fluor counter
CCn1c(N)nc2c1c(=O)n(C)c(=O)n2C | 1.6 | -3.7% | -26.8% | -5.1% | 3.6%
COc1ccc(-c2[nH]ncc2N=Nc2ccccc2)cc1 | -1.5 | ? | -19.8% | 15.8µM* | ?
CC(=O)c1cccc(Nc2ccc3cc(S(=O)(=O)N4CCCC4)ccc3n2)c1 | . | ? | ? | 5.6% | ?
CC(=O)/C(N=Nc1ccc2c(c1)OCCO2)=C(\C)O | 1.5 | -0.2% | -6.1% | 10µM* | -13.8%
CC1=C(C#N)C(=O)NC(=O)/C1=C\c1ccc(-c2ccc(C)cc2[N+](=O)[O-])o1 | -6.5 | ? | ? | 15.8µM* | ?
COc1ccc(NC(=S)NNc2ccc(S(=O)(=O)Nc3ccccc3C(=O)O)cc2[N+](=O)[O-])cc1 | 8.4 | ? | ? | 12.6µM* | 10µM*[quencher]
CCCCCn1c(=O)[nH]c2cc(C(=O)N3CCN(c4cc(Cl)ccc4C)CC3)ccc2c1=O | . | -4.6% | -15.6% | 0.8% | -0.8%
COCCCN1CC23C=CC(O2)C(C(=O)OC)C3C1=O (stereo not drawn) | . | . | -1.5% | . | .
COc1ccc(COc2cc(-c3cccc(OC)c3)nc3ccc(N)cc23)cc1 | -1.1 | ? | ? | ? | 12.6µM*[quencher]
O=Cc1ccc(-c2ccccc2C(=O)O)o1 | 3.8 | -3.0% | ? | 10.2% | 15.7%
CC(=O)Nc1ccc2nc3c(=O)n(C)c(=O)n(C)c3nc2c1 | -15.8 | ? | -8.2% | 17.8µM* | -26.9%
Cc1cccn2c(=O)nc(SCC(=O)N3CCCCCC3)nc12 | . | . | -14.7% | . | .
COCCCNC(=O)Cn1c(=O)n(CCCC(=O)NCc2ccc(C)cc2)c(=O)c2ccccc21 | . | -4.4% | ? | 0.0% | -6.3%
COc1ccc(NS(=O)(=O)c2cc([N+](=O)[O-])ccc2N/N=C\c2c(C)[nH]c3ccccc23)cc1 | 0.2 | 5.5% | -16.2% | 2.51µM* | 3.16µM*[quencher]
COc1ccc2nc(Nc3sc4c(c3C(N)=O)CCCC4)sc2c1 | 2.9 | 1.7% | -13.6% | 7.08µM* | ?
CC(C)(C)C(=O)NC(Nc1cccc2cccnc12)C(Cl)(Cl)Cl (stereo not drawn) | -66.3* | ? | -6.4% | ? | ?
Cc1cc(C(=O)Nc2ccc(N3CCOCC3)cc2)c2ccccc2n1 | -0.1 | 4.1% | -21.9% | ? | -19.6%
